Assay results: the antibiotic and cytotoxicity screens of Wong et al. (2023)
Among all 39,000 compounds or so, about 3,300 (8.5%) were called active. For the sample, actives were picked, then their nearest neighbours and some compounds at random.

Each compound was assayed on HepG2 (assay: cytotoxicity call (relative viability < 0.9)). Conditions: 10 µM.
`Cc1ccc(S(=O)(=O)N(C)C[C@H]2Oc3cc(C#Cc4ccccc4)ccc3S(=O)(=O)N([C@H](C)CO)C[C@@H]2C)cc1` was tested, and the cytotoxicity call was “inactive”.
In the case of `C[C@H]1CN([C@@H](C)CO)S(=O)(=O)c2ccc(C#Cc3ccncc3)cc2O[C@H]1CN(C)C(=O)C1CCCCC1`, the cytotoxicity call was “inactive”.
With `C[C@@H]1CN([C@@H](C)CO)C(=O)Cc2cc(NC(=O)Cc3cn(C)c4ccccc34)ccc2O[C@H]1CN(C)C(=O)Nc1ccc(C(F)(F)F)cc1` the cytotoxicity call was “inactive”.
With `O=C(CCCCCNC(=O)OCc1ccc(CO[C@@H]2C[C@H](C3CCCCC3)C=C(C(=O)N3CCCCCCC3)O2)cc1)NO` the cytotoxicity call was “inactive”.
For `CN(C)CC#Cc1ccc([C@@H]2[C@H](CO)N3C(=O)CN(C(=O)CN(C)C)C[C@@H]23)cc1`, the cytotoxicity call was “inactive”.
In the case of `CN1C(=O)c2cc(NC(=O)Nc3ccccc3F)ccc2OC[C@@H]2O[C@H](CC(=O)NCc3ccc(-c4ccccc4)cc3)CC[C@@H]21`, the cytotoxicity call was “inactive”.
With `CN(C)CC(=O)N[C@@H]1CC[C@@H](CC(=O)O)O[C@H]1CO` the cytotoxicity call was “inactive”.
`C[C@@H]1CN([C@H](C)CO)C(=O)c2cc(-c3cccnc3)cnc2O[C@@H]1CN(C)Cc1ccc(Oc2ccccc2)cc1` was tested, and the cytotoxicity call was “inactive”.
`C[C@@H]1CN([C@H](C)CO)C(=O)Cc2cc(NC(=O)Cc3cn(C)c4ccccc34)ccc2O[C@H]1CN(C)Cc1ccc(C(F)(F)F)cc1` was tested, and the cytotoxicity call was “inactive”.
In the case of `Cn1c(S(=O)(=O)CC(N)=O)nc2ccccc21`, the cytotoxicity call was “inactive”.
`C[C@@H]1CN([C@@H](C)CO)S(=O)(=O)c2ccc(C#CC3CCCC3)cc2O[C@H]1CN(C)Cc1cncnc1` was tested, and the cytotoxicity call was “inactive”.
For `Nc1ccc2c(c1)nc(CO)n2CCO`, the cytotoxicity call was “inactive”.
For `C[C@@H]1CCCCO[C@@H](CN(C)C(=O)c2ccncc2)[C@@H](C)CN([C@@H](C)CO)C(=O)c2cc(NS(=O)(=O)c3cn(C)cn3)ccc2O1`, the cytotoxicity call was “inactive”.
In the case of `C[C@@H]1CCCCO[C@H](CN(C)Cc2ccc3c(c2)OCO3)[C@@H](C)CN([C@@H](C)CO)C(=O)c2cc(NC(=O)Nc3ccccc3)ccc2O1`, the cytotoxicity call was “inactive”.
For `CCc1cccc(C(C)C)c1NC(=O)Nc1ccccc1`, the cytotoxicity call was “inactive”.
With `C[C@@H]1CN([C@@H](C)CO)C(=O)c2cc(NC(=O)Nc3ccc4c(c3)OCO4)ccc2O[C@@H]1CN(C)C(=O)Nc1ccc(C(F)(F)F)cc1` the cytotoxicity call was “inactive”.
In the case of `COCCNC(=O)C[C@@H]1C[C@H]2c3cc(NC(=O)COC)ccc3O[C@H]2[C@@H](CO)O1`, the cytotoxicity call was “inactive”.
With `COc1cccc(S(=O)(=O)N(C)C[C@@H]2Oc3cc(C#CCN(C)C)ccc3S(=O)(=O)N([C@@H](C)CO)C[C@H]2C)c1` the cytotoxicity call was “inactive”.
In the case of `CS(=O)(=O)[O-].C[n+]1ccccc1C=NO`, the cytotoxicity call was “inactive”.
With `C[C@H](CO)N1C[C@H](C)[C@@H](CN(C)S(=O)(=O)c2cccs2)OCCCC[C@H](C)Oc2ccc(NS(=O)(=O)c3ccc(Cl)cc3)cc2C1=O` the cytotoxicity call was “active”.
With `C[C@@H]1CN([C@H](C)CO)C(=O)c2cccc(NS(=O)(=O)c3ccc(F)cc3)c2O[C@@H]1CN(C)Cc1ccc(Cl)c(Cl)c1` the cytotoxicity call was “inactive”.
`CCn1c(=S)ccc2ccccc21` was tested, and the cytotoxicity call was “inactive”.
`O=C(C[C@H]1CC[C@H]2[C@@H](COC[C@@H](O)CN2Cc2cc(F)ccc2F)O1)N[C@H]1CCN(Cc2ccccc2)C1` was tested, and the cytotoxicity call was “active”.
With `C[C@H](CO)N1C[C@H](C)[C@H](CN(C)S(C)(=O)=O)Oc2cc(C#Cc3ccc(F)cc3)ccc2S1(=O)=O` the cytotoxicity call was “active”.
`C[C@@H]1CCCCO[C@H](CN(C)S(C)(=O)=O)[C@@H](C)CN([C@H](C)CO)C(=O)c2cc(NC(=O)Nc3cccc4ccccc34)ccc2O1` was tested, and the cytotoxicity call was “inactive”.
With `CO[C@@H]1CN(C)C(=O)c2ccc(NS(=O)(=O)c3cn(C)cn3)cc2OC[C@@H](C)N(Cc2cccc(F)c2)C[C@@H]1C` the cytotoxicity call was “inactive”.
For `O=C(NC1(C(F)(F)F)Oc2cc(Cl)c(Cl)cc2O1)C1=C(N2CCOCC2)/C(=C/c2ccccc2)CC1`, the cytotoxicity call was “active”.
With `C[C@H](CO)N1C[C@H](C)[C@H](CN(C)Cc2ccc(C(=O)Nc3ccccc3N)cc2)Oc2c(NC(=O)NC3CCCCC3)cccc2C1=O` the cytotoxicity call was “active”.
With `C[C@@H]1CN([C@H](C)CO)C(=O)c2cc(NC(=O)Nc3ccc(F)cc3)ccc2O[C@@H](C)CCCCO[C@@H]1CN(C)Cc1ccc2c(c1)OCO2` the cytotoxicity call was “inactive”.
In the case of `CC(=O)Nc1ncc([N+](=O)[O-])s1`, the cytotoxicity call was “inactive”.
With `C[C@H]1CN([C@@H](C)CO)C(=O)c2cccc(NC(=O)CCCCCC(=O)Nc3ccccc3N)c2O[C@@H]1CN(C)S(=O)(=O)c1cn(C)cn1` the cytotoxicity call was “inactive”.
With `C[C@H](CO)N1C[C@H](C)[C@@H](CN(C)C(=O)Nc2cccc3ccccc23)Oc2ccc(NC(=O)CCC(F)(F)F)cc2CC1=O` the cytotoxicity call was “inactive”.
With `COc1ccc(NC(=O)N(C)C[C@@H]2Oc3ccc(NC(=O)CCN4CCOCC4)cc3CC(=O)N([C@H](C)CO)C[C@@H]2C)cc1` the cytotoxicity call was “inactive”.
With `C[C@@H]1CCCCO[C@H](CN(C)C(=O)Nc2ccc(C(F)(F)F)cc2)[C@@H](C)CN([C@H](C)CO)C(=O)c2cc(NC(=O)c3ccncc3)ccc2O1` the cytotoxicity call was “inactive”.
`Cc1ccc(S(=O)(=O)N(C)C[C@@H]2Oc3ncc(C#CCC(C)C)cc3C(=O)N([C@@H](C)CO)C[C@H]2C)cc1` was tested, and the cytotoxicity call was “active”.
For `Cc1cc(C)nc(NS(=O)(=O)c2ccc(NC(=O)c3cccn(OCc4ccc(F)cc4)c3=O)cc2)n1`, the cytotoxicity call was “inactive”.
With `C[C@@H]1CN([C@H](C)CO)C(=O)c2cccc(NS(=O)(=O)c3cccs3)c2O[C@H]1CN(C)S(=O)(=O)c1ccccc1` the cytotoxicity call was “inactive”.
For `C[C@H]1CN([C@@H](C)CO)C(=O)c2cccc(NS(C)(=O)=O)c2O[C@@H]1CN(C)Cc1ccc(C(=O)O)cc1`, the cytotoxicity call was “inactive”.
With `O=C(NO)c1cn(-c2cccc(C(=O)N3CCC4(CC3)C(=O)NCN4c3ccccc3)c2)nn1` the cytotoxicity call was “active”.
`C[C@H]1CN([C@@H](C)CO)C(=O)c2cccc(NS(=O)(=O)c3ccc(F)cc3)c2O[C@@H]1CN(C)Cc1ccc(-c2ccccc2)cc1` was tested, and the cytotoxicity call was “inactive”.
`O=C(Nc1ccc(C(F)(F)F)cc1)Nc1ccc2c(c1)[C@@H]1C[C@H](CC(=O)N3CCc4ccccc4C3)O[C@H](CO)[C@@H]1O2` was tested, and the cytotoxicity call was “inactive”.
With `C[C@@H]1CN([C@@H](C)CO)C(=O)c2cccc(NC(=O)c3ccncc3)c2O[C@@H]1CN(C)Cc1ccncc1` the cytotoxicity call was “inactive”.
With `CS(=O)(=O)Nc1ccc([N+](=O)[O-])cc1Oc1ccccc1` the cytotoxicity call was “inactive”.
In the case of `CNC(=O)C[C@H]1CC[C@H]2[C@@H](COC[C@H](O)CN2C(=O)Nc2ccc3c(c2)OCO3)O1`, the cytotoxicity call was “inactive”.
`Oc1ccc(O)cc1` was tested, and the cytotoxicity call was “active”.
In the case of `C[C@@H]1CN([C@H](C)CO)C(=O)c2cc(NC(=O)Nc3ccc(F)cc3)ccc2O[C@@H](C)CCCCO[C@@H]1CN(C)Cc1ccc(C(F)(F)F)cc1`, the cytotoxicity call was “inactive”.
